From the supplement of paper PMC6555819 come the findings set out here.

In the experiment the test system is RXRa DBDmut IVT, anti-RXR (DBD mutation: RXRa K156A/R161A, NR concentration 90 nM). The experiment in a line: PBM binding z-score (relative to random genomic background probes); higher = stronger binding; sequences stand for … in GC…GCGATTGACAGCGTAGAATGAAGG
The procedure, abridged:
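Binding buffer was PBS pH 7.4 with 2% milk, 0.02% Triton X-100, 1 mM DTT, 0.2 mg/mL BSA and 0.4 mg/ml salmon testes DNA. In it, ligand-free nuclear receptor dimers were incubated 1 h on custom Agilent 4×180K protein-binding microarrays carrying double-stranded probes. Antibodies against each partner (one per run) detected binding, and z-scores were calculated against random background probes after regression normalization of scanned fluorescence.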
TCTAGCAGGCCAGAGGGCCACTCAAGAGGTACGG returned a PBM binding z-score of -0.104.

For CAAACTAGGTCAAAGGTCCAAGTCGAGCCAACCA, the PBM binding z-score was 2.31.

On to CCTTACGGGTCACTCCCGGTTATAGCATCGGAGT, for which the PBM binding z-score came out at 1.43.

The sequence CGAACTAGGTCAAGGACAGTGACTCTCCGCACGC yielded a PBM binding z-score of 1.45.

Sequence GCCAGCAGGCCATTTGGGTCACTCAATGACGGGC came in with a PBM binding z-score of -0.31.

With TCTTATAGGTAAAGGTGAAAGTCGAACGATATGA, the PBM binding z-score worked out at 1.1.

Turning to TCTGCTAGGTCAGTTGTTCAGCTAACGAGCTGCC, the PBM binding z-score was determined as 0.434.

Regarding CATACAGTGTCAGCTAGGCCAGAGTAGGGACGGC, the PBM binding z-score was -0.017.

Regarding CGCACGAGGGCATGAGTTGATAGCAAATGCCGAT, the PBM binding z-score stood at 2.41.

TAGCCTAGGTCATTGGGCGAGTATAGTACGCATC returned a PBM binding z-score of 1.2.

With AGCACGAGGGCACGCTGAGTTGATAGCAGAGTAG, the PBM binding z-score was 1.87.

Turning to GCAGACAGGTGAAACTCAGGTAACTCAGGGTGGC, the PBM binding z-score is -0.185.

ACTAGTTGGTCAGCGGAGGTCACACACAATTCGG registered a PBM binding z-score of 0.9.

Sequence TCTATTAGTTGAAGGGCTACCGACGAGTCCGTTT came in with a PBM binding z-score of 1.63.

Regarding CGTCCAAGGTGAAGGTCAGTGAAAGAGACTCGAA, the PBM binding z-score stood at 0.585.

For the sequence CCGACTGGGGCAAAGGTTACCTTACTCAGTACGA, the PBM binding z-score was found to be 0.0718.

TCATATAGGTAAAGGTGAAAGTGGAACGATATGA came in with a PBM binding z-score of 0.597.

Consider CCGACTGGGACAAGGTTACCATAACGCACAGCCA, for which the PBM binding z-score is -0.018.

TCTCGGAGGACCCGAAAGGTCAGAGCTCGACATC: the PBM binding z-score is 0.325.

The sequence CGTCAAGGTTCAAGGTAACGTAACAGAAAGCAGC showed a PBM binding z-score of 4.1.

For the sequence CCTACTGGGCCAAAGGTAATTGATTCCAATGCTC, the PBM binding z-score is -0.288.

Turning to TCTTGTAGATCGAGCAGGTTAAGAAAGCCTGAGT, the PBM binding z-score was determined as 0.213.

Regarding CAAACTAGGTCACCGGAAGGTCAAGGTCCGCATG, the PBM binding z-score was 2.03.

Sequence TGAACGAGGTTATAAGATCAGGGAACGTTGCAAA yielded a PBM binding z-score of 0.444.

The sequence ACTAGTTGGTCAGCTGAGGTCTCACACAATTCGG showed a PBM binding z-score of 0.296.

Regarding CAAACTAGGTAACGAAAGGTCAAAGTCGAATGAC, the PBM binding z-score is 1.05.

Consider CCTATTAGTTGACCATAAGGGCAACCGAAGCTCG, for which the PBM binding z-score was found to be 0.655.

On to TCGAGTAGGTAAGTCGGGGCATTCAGCCAACATA, for which the PBM binding z-score was determined as 0.129.

CGAACGAGGGCATGAATTGATAGCAAATGCCGAT showed a PBM binding z-score of 2.24.

Sequence TCACCAAGGTGAGCTGAGGTCGTTGATCCAACTC came in with a PBM binding z-score of 0.546.

Consider ACAGACAGGTGAGTGAAGGTAACTCAGCTGGACG, for which the PBM binding z-score was -0.506.

In turn, ACTAGCAGGCCGAGGGTCACTCAAGATTAGTCCG showed a PBM binding z-score of 0.267.

Consider CCTATTAGTTGACCATAAGGACAACCGAAGCTCG, for which the PBM binding z-score is 0.69.

AGTCAAAGTTCACTAGGTACCGTAAGATTCAGCT yielded a PBM binding z-score of 4.36.

Sequence GCTTACGGGTCAAAGGTTATAGAATGAATAGAAT yielded a PBM binding z-score of 2.45.

Regarding ATCTCTAGGTAACAAGTTCTGTGAAAGAGAGGAC, the PBM binding z-score came out at 0.302.

Take ATCTTTAGGTAAAAGTTCAGTGAATCCCGAGGAT: the PBM binding z-score was 1.27.

Consider CAAACTAGGTCAAGAGGTCAAAATCCGCTTCCCG, for which the PBM binding z-score came to 2.42.

As for ACTAGCAGGCCAAGTTTGGGTCAGTCAAACAAAG, the PBM binding z-score was -0.416.

TCTCGGAGGACACGAAAGGTCAGATCTCGACATC yielded a PBM binding z-score of 1.53.
